# Test results as given in PubChem BioAssay (NCATS).
# Several values for one entry are separate records, joined by “and”; a condition that tells them apart may be missing. Equal entries are not always repeated. A number with no mark means an inactive call. Records with an inconclusive call do not appear. A call without a number means that no potency is given here. Activity calls are given as the source filed them. Unless noted, calls follow the shape of the dose curve; as a rule, active = well fitted curve in the direction sought with a large enough effect; inconclusive = small, poorly fitted or top-dose-only effect, or another doubt; inactive = no such curve, though single readings can be large; an effect the other way counts as inactive or inconclusive.
# Assays:
# [1] = target: Cytochrome P450 3A4 (Homo sapiens) (UniProt P08684); experiment: qHTS Assay for Activators of Cytochrome P450 3A4 (AID 885); also: nearly all actives have a fitted effect of over 65% in size; also: potency is read from the fitted curve at half-maximal effect
# Summary of the method: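 Using 20nM recombinant human CYP3A4 in potassium phosphate (200mM), substrate Luciferin-PPXE at 25uM, luminescent luciferin detection followed a 60-min RT NADPH reaction; data scaled to 57 uM ketoconazole.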
# [2] = target: alpha-glucosidase (Oryza sativa, rice) (UniProt Q653V4); experiment: Counterscreen for Glucocerebrosidase Inhibitors: qHTS Assay for Rice alpha-Glucosidase at pH 5.0 (AID 997)
# Summary of the method: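 Endpoint fluorogenic assay at pH 5.0: compounds (0.7 nM to 77 uM) titrated against 4 nM rice enzyme and 400 uM 4-MU-alpha-glucoside for 20 min at room temperature; NaOH/glycine stop, read ex 365/em 440 nm, Hill-fitted AC50.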
# [3] = qHTS Assay for Identification of Small Molecule Antagonists for NFkB Signaling Pathway (AID 895; active = well fitted inhibition curve with a large enough effect in the signal ratio, with a control signal flat, not every such curve was filed as active; the % refers to the signal ratio)
# Summary of the method: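 ME-180 NFkB-bla cells (beta-lactamase under NFkB response element), plated overnight, treated with compound then 10 pM TNF alpha (about EC50) for 5 hrs at 37 C. LiveBLAzer FRET read at 460/530 nm emission, 405 nm excitation.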
# [4] = target: Cytochrome P450 2C9 (Homo sapiens) (UniProt P11712); experiment: qHTS Assay for Inhibitors and Substrates of Cytochrome P450 2C9 (AID 883); also: nearly all actives have a fitted effect of over 60% in size
# Summary of the method: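 Signal: luciferase luminescence reporting luciferin produced by CYP2C9. Conditions: 10nM enzyme, Luciferin-H 100uM at KM, 25mM KPO4, 37C, 60 min NADPH-driven reaction. Reference: 57uM sulphaphenazole as 100% inhibition.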
# [5] = target: Cytochrome P450 2D6 (Homo sapiens) (UniProt P10635); experiment: qHTS Assay for Inhibitors and Substrates of Cytochrome P450 2D6 (AID 891); also: nearly all actives have a fitted effect of over 60% in size; also: potency is read from the fitted curve at half-maximal effect
# Summary of the method: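 Luminescent read-out of luciferin formed by 5 nM human CYP2D6 demethylating 30 uM Luciferin-ME EGE (Km level) over 60 min at room temperature after NADPH regeneration addition. Data normalized to full inhibition by 1.43 uM quinidine.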
# [6] = target: Muscarinic acetylcholine receptor M1 (Rattus norvegicus) (UniProt P08482); experiment: qHTS Assay for Antagonists of Acetylcholine Muscarinic M1 Receptor: Measurement of IP-One Response (AID 944); also: nearly all actives have a fitted effect of over 75% in size; also: potency is read from the fitted curve at half-maximal effect
# Summary of the method: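 Antagonism was measured as loss of carbachol-driven (EC80) IP1 accumulation in CHO cells carrying rat M1, using a homogeneous IP-One TR-FRET kit read at 620 and 665 nm.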
# [7] = target: Muscarinic acetylcholine receptor M1 (Rattus norvegicus) (UniProt P08482); experiment: qHTS Assay for Antagonists of Acetylcholine Muscarinic M1 Receptor: Kinetic Measurement of Intracellular Calcium Response (AID 943); also: nearly all actives have a fitted effect of over 75% in size; also: potency is read from the fitted curve at half-maximal effect
# Summary of the method: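 Quantitative HTS in CHO-M1 (rat receptor) cells: 10 min compound exposure ahead of 100 nM carbachol, Fluo-4 fluorescence followed 4 min, value expressed as peak-to-basal ratio.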
# [8] = target: Pyruvate kinase (Leishmania mexicana) (UniProt Q27686); experiment: qHTS Validation Assay for Activators of Leishmania Mexicana Pyruvate Kinase (AID 959); details: purified L. mexicana pyruvate kinase, enzyme activity
# Summary of the method: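 Luminescent ATP detection (PKLight) after a 1 h room-temperature reaction of 0.2 nM LmPYK E451W mutant with 0.5 mM PEP and 0.1 mM ADP at pH 7.2. Activity is normalized to DMSO-only control wells.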
# [9] = target: Alpha-galactosidase A (Homo sapiens) (UniProt P06280); experiment: Counterscreen for Glucocerebrosidase Inhibitors: qHTS Assay for Human alpha-Galactosidase at pH 4.5 (AID 992)
# Summary of the method: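 Each compound is preincubated briefly with 2 nM enzyme before substrate addition (80 uM); plates then sit 20 min at ambient temperature, are quenched with 1M NaOH/1M glycine, and read fluorometrically.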
# [10] = qHTS Assay for Identification of Small Molecule Antagonists for Thrombopoietin (TPO) Signaling Pathway (AID 918); details: TPO-dependent cell signaling reporter, antagonist mode; also: potency is read from the fitted curve at half-maximal effect; nearly all actives have a fitted effect of over 60% in size
# Summary of the method: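 Antagonist mode at EC50 TPO (26 pM) in IL-3-free medium; murine Ba/F3 cells with human TPO receptor and GPIIb-promoter luciferase, 24 hrs at 37 C before luminescent detection.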
# [11] = target: Cytochrome P450 2C19 (Homo sapiens) (UniProt P33261); experiment: qHTS Assay for Inhibitors and Substrates of Cytochrome P450 2C19 (AID 899); also: nearly all actives have a fitted effect of over 60% in size; also: potency is read from the fitted curve at half-maximal effect
# Summary of the method: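 Signal comes from luciferase acting on luciferin released by CYP2C19-mediated hydroxylation of Luciferin-H EGE, 10uM (KM). Assay mix: 5nM enzyme, 50mM KPO4; 60 min at 37C with NADPH regeneration. Data normalized against 57uM ketoconazole.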
# [12] = target: Tyrosyl-DNA phosphodiesterase 1 (Homo sapiens) (UniProt Q9NUW8); experiment: Confirmation Assay for Inhibitors of Tyrosyl-DNA Phosphodiesterase (TDP1) (AID 489007); details: recombinant human TDP1 enzymatic activity, dose-response; also: potency is read from the fitted curve at half-maximal effect; nearly all actives have a fitted effect of over 40% in size
# Summary of the method: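 Loss of AlphaScreen signal reports Tdp1 cleavage of a dual-labelled DNA substrate. Conditions: 1 nM E. coli-derived enzyme, 15 nM substrate, 15 min compound preincubation, 5 min reaction, 10 min bead incubation, all at room temperature.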
# [13] = target: Cytochrome P450 3A4 (Homo sapiens) (UniProt P08684); experiment: qHTS Assay for Inhibitors and Substrates of Cytochrome P450 3A4 (AID 884); also: series mostly up to about 57 µM; nearly all actives have a fitted effect of over 50% in size
# Summary of the method: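 Luminescent readout of luciferin produced by CYP3A4 (20 nM) dealkylation of Luciferin-PPXE, 25 uM (its KM). NADPH-driven reaction ran 60 min at RT after 10 min compound preincubation; data scaled to 57 uM ketoconazole as 100% inhibition.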
# Sequence of Alpha-galactosidase A (Homo sapiens) (P06280 whole entry, looked up): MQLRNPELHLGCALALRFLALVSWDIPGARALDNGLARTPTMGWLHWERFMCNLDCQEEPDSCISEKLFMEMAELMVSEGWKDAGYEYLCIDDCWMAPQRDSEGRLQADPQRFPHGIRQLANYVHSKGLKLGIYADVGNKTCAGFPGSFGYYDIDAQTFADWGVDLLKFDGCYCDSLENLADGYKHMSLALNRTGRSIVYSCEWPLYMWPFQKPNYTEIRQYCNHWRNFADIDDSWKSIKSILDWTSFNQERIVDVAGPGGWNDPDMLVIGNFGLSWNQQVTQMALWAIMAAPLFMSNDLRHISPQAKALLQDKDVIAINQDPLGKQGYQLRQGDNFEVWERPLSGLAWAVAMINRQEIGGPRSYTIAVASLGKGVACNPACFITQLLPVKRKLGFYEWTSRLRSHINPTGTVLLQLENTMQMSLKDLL
# Sequence of Cytochrome P450 3A4 (Homo sapiens) (P08684 whole entry, looked up): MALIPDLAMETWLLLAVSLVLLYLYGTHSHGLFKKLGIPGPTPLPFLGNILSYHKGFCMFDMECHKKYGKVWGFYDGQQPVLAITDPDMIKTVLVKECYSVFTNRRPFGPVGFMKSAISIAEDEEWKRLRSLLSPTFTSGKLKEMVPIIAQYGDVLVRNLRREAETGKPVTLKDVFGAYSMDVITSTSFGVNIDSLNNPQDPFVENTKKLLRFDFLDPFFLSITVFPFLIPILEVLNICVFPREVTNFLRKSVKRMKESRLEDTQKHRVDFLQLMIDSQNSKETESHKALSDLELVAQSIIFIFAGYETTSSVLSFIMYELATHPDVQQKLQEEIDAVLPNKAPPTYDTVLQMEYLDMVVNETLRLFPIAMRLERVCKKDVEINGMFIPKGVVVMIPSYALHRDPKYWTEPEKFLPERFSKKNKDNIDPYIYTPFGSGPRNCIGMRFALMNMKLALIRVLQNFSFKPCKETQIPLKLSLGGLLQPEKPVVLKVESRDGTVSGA
# Sequence of Cytochrome P450 2D6 (Homo sapiens) (P10635 whole entry, looked up): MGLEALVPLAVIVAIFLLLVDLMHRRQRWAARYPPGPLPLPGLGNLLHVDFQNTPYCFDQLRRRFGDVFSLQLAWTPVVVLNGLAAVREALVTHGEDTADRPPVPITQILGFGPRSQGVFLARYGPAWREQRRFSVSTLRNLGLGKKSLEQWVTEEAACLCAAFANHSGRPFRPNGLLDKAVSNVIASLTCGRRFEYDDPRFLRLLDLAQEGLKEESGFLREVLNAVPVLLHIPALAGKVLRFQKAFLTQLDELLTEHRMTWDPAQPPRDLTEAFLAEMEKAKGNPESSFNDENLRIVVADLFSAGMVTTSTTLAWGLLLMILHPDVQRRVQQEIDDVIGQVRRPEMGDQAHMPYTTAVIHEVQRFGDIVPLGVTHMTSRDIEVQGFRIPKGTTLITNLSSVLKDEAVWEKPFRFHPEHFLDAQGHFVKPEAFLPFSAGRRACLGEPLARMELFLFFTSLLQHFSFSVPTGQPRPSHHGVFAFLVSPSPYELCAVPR
# Sequence of Muscarinic acetylcholine receptor M1 (Rattus norvegicus) (P08482 whole entry, looked up): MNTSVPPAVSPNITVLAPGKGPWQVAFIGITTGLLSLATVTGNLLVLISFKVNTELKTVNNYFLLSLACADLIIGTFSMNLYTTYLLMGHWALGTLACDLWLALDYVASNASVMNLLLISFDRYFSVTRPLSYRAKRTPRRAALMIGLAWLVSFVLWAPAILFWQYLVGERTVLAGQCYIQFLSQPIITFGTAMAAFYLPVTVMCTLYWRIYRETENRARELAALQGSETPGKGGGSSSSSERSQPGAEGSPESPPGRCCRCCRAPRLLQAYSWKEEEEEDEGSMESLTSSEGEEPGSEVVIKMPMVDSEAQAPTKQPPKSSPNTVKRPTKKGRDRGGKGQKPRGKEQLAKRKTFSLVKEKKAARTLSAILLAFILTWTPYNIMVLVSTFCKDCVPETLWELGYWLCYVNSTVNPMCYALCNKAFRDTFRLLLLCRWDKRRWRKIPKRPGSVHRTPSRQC
# Sequence of Cytochrome P450 2C9 (Homo sapiens) (P11712 whole entry, looked up): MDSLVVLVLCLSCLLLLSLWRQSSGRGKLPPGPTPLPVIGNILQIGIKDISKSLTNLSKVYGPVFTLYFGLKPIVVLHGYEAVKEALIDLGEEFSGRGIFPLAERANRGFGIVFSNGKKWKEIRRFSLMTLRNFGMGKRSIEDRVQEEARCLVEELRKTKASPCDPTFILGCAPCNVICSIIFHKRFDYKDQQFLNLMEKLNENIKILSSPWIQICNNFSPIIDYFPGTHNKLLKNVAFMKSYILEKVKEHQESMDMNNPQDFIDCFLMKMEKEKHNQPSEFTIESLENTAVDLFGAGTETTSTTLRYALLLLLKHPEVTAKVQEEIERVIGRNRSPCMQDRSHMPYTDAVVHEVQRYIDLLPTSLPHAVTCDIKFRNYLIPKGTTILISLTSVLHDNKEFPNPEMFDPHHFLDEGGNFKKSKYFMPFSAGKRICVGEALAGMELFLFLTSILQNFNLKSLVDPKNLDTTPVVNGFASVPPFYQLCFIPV
# Sequence of Cytochrome P450 2C19 (Homo sapiens) (P33261 whole entry, looked up): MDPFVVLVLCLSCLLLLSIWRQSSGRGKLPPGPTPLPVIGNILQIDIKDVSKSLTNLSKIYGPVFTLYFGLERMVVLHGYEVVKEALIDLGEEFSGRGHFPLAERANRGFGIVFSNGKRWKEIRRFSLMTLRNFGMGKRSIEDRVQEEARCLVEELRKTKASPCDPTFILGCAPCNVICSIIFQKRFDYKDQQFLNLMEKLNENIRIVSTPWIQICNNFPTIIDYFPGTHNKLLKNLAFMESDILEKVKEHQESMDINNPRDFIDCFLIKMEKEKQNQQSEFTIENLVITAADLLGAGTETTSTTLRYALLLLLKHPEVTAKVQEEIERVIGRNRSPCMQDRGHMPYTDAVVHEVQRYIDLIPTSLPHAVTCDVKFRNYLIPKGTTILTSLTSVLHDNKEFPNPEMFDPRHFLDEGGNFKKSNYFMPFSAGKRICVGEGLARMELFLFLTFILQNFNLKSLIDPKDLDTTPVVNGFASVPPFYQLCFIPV
# Sequence of Pyruvate kinase (Leishmania mexicana) (Q27686 2-499 E452W): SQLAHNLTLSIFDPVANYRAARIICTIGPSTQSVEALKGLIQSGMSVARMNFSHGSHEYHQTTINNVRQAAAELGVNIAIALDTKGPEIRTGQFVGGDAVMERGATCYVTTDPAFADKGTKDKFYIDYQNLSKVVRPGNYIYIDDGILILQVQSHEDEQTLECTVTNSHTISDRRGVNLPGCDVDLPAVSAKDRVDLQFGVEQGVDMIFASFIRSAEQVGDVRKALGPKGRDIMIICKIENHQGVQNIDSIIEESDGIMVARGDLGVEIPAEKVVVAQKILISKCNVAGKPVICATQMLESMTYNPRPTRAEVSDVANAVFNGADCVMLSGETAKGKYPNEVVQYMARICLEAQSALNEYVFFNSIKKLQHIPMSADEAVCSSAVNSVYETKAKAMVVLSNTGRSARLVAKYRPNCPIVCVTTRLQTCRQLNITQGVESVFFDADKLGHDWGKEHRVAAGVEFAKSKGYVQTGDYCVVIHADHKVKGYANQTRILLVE
# Sequence of Tyrosyl-DNA phosphodiesterase 1 (Homo sapiens) (Q9NUW8 whole entry, looked up): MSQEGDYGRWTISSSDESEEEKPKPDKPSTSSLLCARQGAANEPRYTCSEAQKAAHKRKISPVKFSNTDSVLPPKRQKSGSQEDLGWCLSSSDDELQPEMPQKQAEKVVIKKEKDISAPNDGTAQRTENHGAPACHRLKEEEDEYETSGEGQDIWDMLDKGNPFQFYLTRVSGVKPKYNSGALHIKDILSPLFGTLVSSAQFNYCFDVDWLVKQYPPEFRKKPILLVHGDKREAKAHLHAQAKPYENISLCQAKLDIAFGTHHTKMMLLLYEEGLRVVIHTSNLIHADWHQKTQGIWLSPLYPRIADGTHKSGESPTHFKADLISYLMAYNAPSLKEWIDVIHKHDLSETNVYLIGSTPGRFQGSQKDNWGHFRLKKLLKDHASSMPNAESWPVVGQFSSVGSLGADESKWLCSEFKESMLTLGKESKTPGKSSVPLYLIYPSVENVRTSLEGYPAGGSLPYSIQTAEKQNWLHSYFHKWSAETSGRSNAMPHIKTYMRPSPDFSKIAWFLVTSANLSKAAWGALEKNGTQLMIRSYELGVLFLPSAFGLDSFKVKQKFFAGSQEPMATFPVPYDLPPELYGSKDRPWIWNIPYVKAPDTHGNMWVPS
smiles,measurement,setting,value
CC(C)CN1CC[C@@]2(CCCN(C(=O)c3cc(C(F)(F)F)cc(C(F)(F)F)c3)C2)C1,Potency,[1],inactive
CCCN(CCC)C(=O)[C@@H](CCC(=O)O)NC(=O)c1ccccc1,outcome,[2],inactive
CC[C@]1(C)CC(=O)NC1=O,Potency,[3],inactive
C[C@@]12CC[C@@H]3c4ccc(O)cc4CC[C@H]3[C@H]1CC[C@H]2O,Potency,[4],inactive
same,Potency,[5],inactive
c1ccc([C@@H]2CN3CCSC3=N2)cc1,Potency,[6],inactive
CC(=O)OCC1=C(C(=O)O)N2C(=O)[C@@H](NC(=O)CSc3ccncc3)[C@@H]2SC1,Potency,[1],inactive
same,Potency,[3],inactive
same,Potency,[7],inactive
same,Potency,[6],inactive
same,Potency,[8],15.8 µM (active)
same,outcome,[9],inactive
same,outcome,[2],inactive
OCCN1CCN(CC/C=C2\c3ccccc3Sc3ccc(C(F)(F)F)cc32)CC1,Potency,[1],inactive
same,Potency,[7],0.891 µM (active)
same,Potency,[6],5.01 µM (active)
CCN(CC)CCC[C@H](C)Nc1c2ccc(Cl)cc2nc2ccc(OC)cc12,Potency,[1],inactive
same,Potency,[5],199 nM (active) and 126 nM (active)
same,Potency,[10],10 µM (active)
C[C@@H](COc1ccccc1)N(CCCl)Cc1ccccc1,Potency,[5],158 nM (active)
same,Potency,[11],2 µM (active)
same,outcome,[9],inactive
C[C@@H](C(=O)O)c1cccc(C(=O)c2ccccc2)c1,Potency,[3],inactive
CN(C)[C@H]1C(=O)C(C(=O)NCN2CCCC2)=C(O)[C@]2(O)C(=O)C3=C(O)c4c(O)cccc4[C@@](C)(O)[C@H]3C[C@@H]12,Potency,[12],8.91 µM (active)
CN(C)CC[C@@H](c1ccccc1)c1ccccn1,Potency,[13],inactive
same,Potency,[3],inactive
same,Potency,[7],11.2 µM (active)
same,Potency,[6],10 µM (active)
same,outcome,[9],inactive
same,outcome,[2],inactive
CO[C@H]1C[C@@H](O[C@@H]2[C@H](C)[C@H](O[C@@H]3O[C@@H](C)C[C@@H](N(C)C)[C@@H]3O)[C@H](C)C[C@]3(CO3)C(=O)[C@H](C)[C@H](O)[C@H](C)[C@H](C)OC(=O)[C@@H]2C)O[C@@H](C)[C@H]1O,Potency,[1],inactive
CC[C@H](NC(C)C)[C@H](O)c1ccc(O)c(O)c1,Potency,[1],inactive
same,Potency,[7],inactive
same,Potency,[6],inactive
CC1=C(C(=O)O)N2C(=O)[C@@H](NC(=O)[C@@H](N)c3ccccc3)[C@@H]2SC1,Potency,[3],inactive
CC(=O)[C@@H]1CC[C@@H]2[C@@H]3CCC4=CC(=O)CC[C@@]4(C)[C@H]3CC[C@]21C,Potency,[13],inactive
same,Potency,[5],inactive
CCN(CC)CC#CCOC(=O)[C@@](O)(c1ccccc1)C1CCCCC1,Potency,[1],inactive
same,outcome,[9],inactive
CC1(C)O[C@@H]2C[C@H]3[C@H]4C[C@H](F)C5=CC(=O)C=C[C@@]5(C)[C@@H]4[C@H](O)C[C@]3(C)[C@]2(C(=O)CO)O1,Potency,[1],inactive
same,Potency,[11],inactive
CC(=O)O[C@]1(C(C)=O)CC[C@@H]2[C@@H]3C=C(Cl)C4=CC(=O)[C@H]5C[C@@H]5[C@]4(C)[C@H]3CC[C@]21C,Potency,[13],inactive
same,Potency,[1],3.16 µM (active) and 10 µM (active)
CCN(CC)CCC[C@H](C)Nc1ccnc2cc(Cl)ccc12,Potency,[7],5.01 µM (active)
same,outcome,[2],inactive
C[C@@H](C[N+](C)(C)C)OC(N)=O,Potency,[4],inactive
same,Potency,[3],inactive
same,Potency,[7],inactive
same,Potency,[6],inactive
CC(=O)O[C@@H](C)C[N+](C)(C)C,Potency,[7],inactive
same,Potency,[6],inactive
O=C(O)/C=C\c1ccc(O)c(O)c1,Potency,[5],inactive
same,Potency,[11],inactive
CN1[C@@H](CC(=O)c2ccccc2)CCC[C@@H]1C[C@@H](O)c1ccccc1,Potency,[4],inactive
same,Potency,[5],251 nM (active) and 79.4 nM (active) and 10 nM (active)
same,Potency,[11],inactive
CC(C)COC[C@H](CN(Cc1ccccc1)c1ccccc1)N1CCCC1,Potency,[1],inactive
same,Potency,[5],15.8 nM (active)
same,Potency,[7],inactive
same,Potency,[6],inactive
